Assay results reported in ChEMBL document CHEMBL3433997, “St. Jude Leishmania screening dataset” (2016).

Experiments:
Type in all cases: functional
[1] = biological target: Solute carrier family 2, facilitated glucose transporter member 1 (Homo sapiens) (UniProt P11166); test: ST_JUDE_LEISH: Cytotoxicity at 2uM final concentration against transgenic Leishmania Mexicana promastigotes LmGLUT1 that are glucose transport deficient and complemented with the human glucose transporter GLUT1. Activity is measured by DNA content using SYBR green in vitro
[2] = biological target: Hexose transporter 1 (Plasmodium falciparum) (UniProt O97467); test: ST_JUDE_LEISH: Cytotoxicity at 2uM final concentration against transgenic Leishmania Mexicana promastigotes LmPfHT that are glucose transport deficient and complemented with the Plasmodium falciparum hexose transporter. Activity is measured by DNA content using SYBR green in vitro
[3] = biological target: Glucose transporter (Leishmania mexicana) (UniProt O61059); test: ST_JUDE_LEISH: Cytotoxicity at 2uM final concentration against transgenic Leishmania Mexicana promastigotes LmGT2 that are glucose transport deficient and complemented with the L. Mexicana glucose transporter 2. Activity is measured by DNA content using SYBR green in vitro

Sequence of Solute carrier family 2, facilitated glucose transporter member 1 (Homo sapiens) (P11166 whole entry): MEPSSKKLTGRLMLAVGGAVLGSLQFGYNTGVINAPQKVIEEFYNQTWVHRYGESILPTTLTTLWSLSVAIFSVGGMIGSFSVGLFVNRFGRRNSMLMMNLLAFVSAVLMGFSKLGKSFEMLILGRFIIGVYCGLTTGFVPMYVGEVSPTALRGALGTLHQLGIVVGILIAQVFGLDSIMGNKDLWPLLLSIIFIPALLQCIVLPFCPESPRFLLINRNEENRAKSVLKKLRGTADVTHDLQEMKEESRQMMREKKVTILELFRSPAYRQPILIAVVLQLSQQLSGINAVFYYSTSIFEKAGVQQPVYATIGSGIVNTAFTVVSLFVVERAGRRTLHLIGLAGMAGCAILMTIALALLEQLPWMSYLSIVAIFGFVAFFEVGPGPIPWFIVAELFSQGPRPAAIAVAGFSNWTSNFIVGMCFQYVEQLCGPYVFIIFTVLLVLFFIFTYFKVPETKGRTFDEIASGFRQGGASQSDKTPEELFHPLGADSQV

| Compound | inhibition [1] [%] | inhibition [2] [%] | inhibition [3] [%] |
| --- | --- | --- | --- |
| COc1ccc2c(=NN=Cc3cccc(Cl)c3)cc(C)[nH]c2c1 | 2.13 | 0.71 | -0.53 |
| Cc1cc(N2CCCC2)nc(Nc2ccc(NC(=O)c3ccc(Br)o3)cc2)n1 | 4.16 | 9.42 | 5.64 |
| COC(=O)c1ccc(OCC(C)NCC(O)c2cccc(C(F)(F)F)c2)cc1 (stereo unspecified) | 10.7 | 8.32 | 8.64 |
| CCc1nnc2sc(-c3cccc(NC(=O)c4ccc(OC)c(Cl)c4)c3)nn12 | 1.05 | 2.45 | 3.88 |
| CCOc1cc(C(=O)N[C@@H](Cc2ccccc2)[C@H](O)CNCc2cccc(OC)c2)cc(N2CCCCS2(=O)=O)c1 | 5.4 | 5.25 | 3.08 |
| COc1ccc2c(N/N=C/c3cccc([N+](=O)[O-])c3)ccnc2c1 | -2.24 | -3.16 | -0.29 |
| CCCc1cnc2nc(N)nc(N)c2c1C | -2.96 | -0.62 | 0.34 |
| CC(CCCC(=O)Nc1ccc(CC(C)NCCc2cccc(Cl)c2)cc1)NCCc1cccc(Cl)c1 (stereo unspecified) | 2.68 | 0.02 | 1.32 |
| COc1ccc2ccccc2c1CNCCCCCCNCc1c(OC)ccc2ccccc12 | 1.14 | -0.97 | -3.28 |
| O=C(Nc1ccccc1)Nc1ccc(-c2cccc(-c3nc4cc(C(F)(F)F)ccc4[nH]3)c2)cc1 | 4.44 | 0.5 | 2.05 |
| CC1(C)N=C(N)N=C(N)C1c1ccc(Cl)c(Cl)c1 (stereo unspecified) | 0.69 | 2.94 | 1.36 |
| CCCCCCN1CCC(NCc2cccc3ccccc23)CC1 | 7.18 | 12.1 | 13.7 |
| CN1CCN(c2ccc(-c3cccc(NC(=O)c4cccc([N+](=O)[O-])c4)c3)nn2)CC1 | 3.29 | 1.6 | 1.84 |
| COc1ccccc1C1CCN(C2CCC(NC(=O)/C=C/c3cccc(Cl)c3F)CC2)CC1 (stereo unspecified) | 10.5 | 1.32 | 3.14 |
| Cc1nc(NC2=NCN(CCCN3CCOCC3)CN2)nc2c(C)cccc12 | 8.37 | 17.2 | 11 |
| [O-][s+]1nc(NCCCN(Cc2cccs2)c2ccccn2)c(NCc2ccccc2)n1 (stereo unspecified) | -1.34 | 0.68 | -1.82 |
| Cc1cccc(Cn2nc(-c3ccccc3)c(N3CCCCC3)cc2=O)c1 | 2.58 | 3.01 | -2.21 |
| CCCCc1ccc(C(=O)Nc2ccc3nc(N4CCN(C)CC4)cc(C)c3c2)cc1 | 2.19 | 3.48 | 3.48 |
| CN(C)CCC=C1c2ccccc2Sc2c(O)cc(Cl)cc21 | -0.51 | 4.06 | 1.71 |

| Compound | inhibition [1] [%] | inhibition [2] [%] | inhibition [3] [%] |
| --- | --- | --- | --- |
| COc1cccc(NC(=O)c2ccc(NCCCN3CCC(C)CC3)c([N+](=O)[O-])c2)c1 | 76.1 | 41.7 | 12.8 |
| NC(=O)c1cccc(CNCc2ccc(-c3cccc(-c4nc5ccccc5[nH]4)c3)cc2)c1 | 5.8 | 5.87 | 5.4 |
| O=C(C=Cc1ccc(C(=O)Nc2ccc(C3=NCCN3)cc2)cc1)Nc1ccc(C2=NCCN2)cc1 | 5.16 | 5.38 | 5.13 |
| CN(C)c1ccc(C=Cc2ccc3ccccc3n2)c(Cl)c1 | 91.5 | 83.8 | 85.2 |
| Nc1ccnc2ccc(NC(=O)CCCCCc3ccccc3)cc12 | 1.43 | 0.96 | 1.99 |
| Nc1oc2c(CN3CCCCCC3)c(O)ccc2c(=O)c1-c1nc2ccccc2s1 | -1.92 | 6.76 | 2.85 |
| CC(C)NCc1ccc(-c2cccc(NC(=O)c3cccc(Cl)c3)c2)cc1 | 17.7 | 12.9 | 10.7 |
| COc1cc2nc(N3CCN(C(=O)c4ccco4)CC3)nc(NCc3ccccc3)c2cc1OC | 14.9 | 15.2 | 11.1 |
| CCCCN(CCCC)CCCN(CCCN(CCCC)CCCC)c1cc(C)nc(Nc2ccc3cc(Br)ccc3c2)n1 | 12 | 10.1 | 6.68 |
| O=[N+]([O-])c1cccc(CNCC2CCN(CCc3ccccc3)CC2)c1 | 2.35 | 1.86 | 2.16 |
| CC(=O)Nc1ccc(OCCCCN(Cc2ccccc2C(F)(F)F)c2ccc(C#N)c(C(F)(F)F)c2)c(Cl)c1 | 4.39 | 4.65 | 4.57 |
| CC(C)COc1ccc(Cl)cc1Cc1ccc(-c2nc3ccc(Br)cc3[nH]2)o1 | 5.75 | 5.74 | 4.95 |
| COc1ccc2[nH]ccc(=NN=Cc3cccc(C)n3)c2c1 | 18.7 | 14.9 | 11.8 |
| CCOc1ccc(-c2noc(-c3c[nH]c4ccccc4c3=O)n2)cc1 | 1.69 | -0.34 | 2.82 |
| Cc1cc(C)c(NC(=O)NC2CCN(CCCCCNC(=O)/C=C/c3ccc(Cl)c(Cl)c3)CC2)c(C)c1 | 4.35 | 2.53 | 3.81 |
| CC1(C)C2C=C(CN3CCC(NC(=O)Nc4ccc(Cl)c(Cl)c4)CC3)C1CC2 (stereo unspecified) | 8.89 | 7.57 | 7.92 |
| CC(C)C[C@H](NC(=O)c1cc(-c2ccc(C(C)(C)C)cc2)no1)C(=O)O.CC(C)C[C@H](NC(=O)c1conc1-c1ccc(C(C)(C)C)cc1)C(=O)O | 1.21 | 0.89 | 0.84 |
| Cc1ccc(C(=O)Nc2cc(C(F)(F)F)cc(C(F)(F)F)c2)cc1[N+](=O)[O-] | 9.19 | 12.4 | 7.77 |
